The text below walks through data of PubChem BioAssay AID493170 (National Center for Advancing Translational Sciences (NCATS), 2011).

Inconclusive results are not listed. A number with no mark means an inactive call. Activity calls are given as the source filed them. The call rests on the fitted dose curve; in most records, active means well fitted inhibition curve with a large enough effect; inconclusive means small, poorly fitted or top-dose-only effect, or effect the other way; inactive means flat fitted curve, though single readings scatter.
On the % scale 0 is the no-effect control and ±100 the full control effect; potency means the concentration at half of the fitted maximal effect.

Ubiquitin carboxyl-terminal hydrolase 2 (Homo sapiens), sequence (O75604 whole entry, looked up): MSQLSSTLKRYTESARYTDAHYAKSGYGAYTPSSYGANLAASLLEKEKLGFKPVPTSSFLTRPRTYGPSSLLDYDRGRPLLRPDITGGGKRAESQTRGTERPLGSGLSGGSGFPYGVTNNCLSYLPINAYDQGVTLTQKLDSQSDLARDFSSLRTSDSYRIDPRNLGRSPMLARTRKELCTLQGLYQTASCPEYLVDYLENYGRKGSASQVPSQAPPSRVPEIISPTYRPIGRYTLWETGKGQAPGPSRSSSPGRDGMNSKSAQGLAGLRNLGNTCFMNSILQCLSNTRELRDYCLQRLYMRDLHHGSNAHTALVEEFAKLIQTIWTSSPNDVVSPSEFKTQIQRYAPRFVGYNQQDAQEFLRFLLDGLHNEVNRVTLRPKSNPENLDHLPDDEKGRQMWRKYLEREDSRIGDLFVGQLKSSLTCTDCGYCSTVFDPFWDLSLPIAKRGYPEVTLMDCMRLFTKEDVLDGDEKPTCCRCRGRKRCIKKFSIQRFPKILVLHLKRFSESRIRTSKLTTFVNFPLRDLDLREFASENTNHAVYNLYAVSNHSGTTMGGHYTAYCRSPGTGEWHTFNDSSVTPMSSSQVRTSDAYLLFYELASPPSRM

This assay addresses Ubiquitin carboxyl-terminal hydrolase 2 (Homo sapiens) (UniProt O75604). Nature of the assay: Ub-rhodamine 110 based assay for inhibitors Ubiquitin-specific Protease USP2a. Further: nearly all actives have a fitted effect of over 50% in size. The settings on record: USP2a Ub-rhodamine110 cleavage, fluorescence; series mostly up to 38.3 µM; activity change, negative = inhibition: at the top concentration. The procedure, abridged:
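5 nM USP2a preincubated with compounds for 30 min at RT in 20 mM Tris-HCl pH 8.0, 2 mM CaCl2, 2 mM beta-mercaptoethanol, 0.05% CHAPS. Cleavage of 150 nM Ub-rhodamine 110 read kinetically (Ex 485/Em 531) for 7 min.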
For `CC1CCCCC1NC(=O)CSCC(=O)O` (stereo not given), the “activity change, negative = inhibition” value is 0.809%.

`C(=N\N(c1ccccc1)c1ccccc1)/c1ccccn1`: the “activity change, negative = inhibition” value is -9.06%.

Turning to `COc1ccc(S(=O)(=O)NCCSCc2ccco2)cc1OC`, the Potency was 10 µM (active).

`CN(c1cccc(NC(=O)Nc2cccc(Cl)c2)c1)S(C)(=O)=O`: the “activity change, negative = inhibition” value is -7.59%.

As to `CCOC(=O)c1ccc(NC(=O)C2=C(C)Nc3nc(CCCO)nn3C2c2cccc(C)c2)cc1` (stereo not given), the “activity change, negative = inhibition” value is 0.0256%.

As to `c1coc(CNC2CCCCCCC2)c1`, the “activity change, negative = inhibition” value was -3.41%.

On to `CCn1c(SCC(=O)NCCc2ccccc2)nnc1-c1cccs1`, for which the “activity change, negative = inhibition” value was -2.84%.

For `Cc1noc(C)c1NC(=O)Nc1ccc2c(c1)C(=O)N([C@H](C)CO)C[C@H](C)[C@@H](CN(C)S(=O)(=O)c1ccccc1)O2`, the “activity change, negative = inhibition” value was -2.56%.

With `COc1ccc(/C=C\C(=O)O[C@@H]2C(O)C(O[C@@H]3OC(C)[C@H](O[C@@H]4OCC(O[C@H]5O[C@H](CO)[C@@H](O)C(O)C5O)C(O)C4O)C(O)C3O)[C@H](OC(=O)[C@]34CCC(C)(C)C[C@@H]3C3=CCC5[C@@]6(C)CC(O)C(O[C@@H]7OC(CO)C(O)[C@H](O)[C@H]7O)[C@@](C)(C(=O)O)C6CC[C@@]5(C)[C@]3(CO)CC4)O[C@H]2C)cc1` (stereo not given in full), the “activity change, negative = inhibition” value is -12.9%.

For the compound `COc1ccc(S(=O)(=O)N(C)CC(=O)Nc2cccc(C(C)=O)c2)cc1Cl`, the “activity change, negative = inhibition” value is -5.77%.

Take `CC(C(=O)Nc1ccc(C(=O)O)c(O)c1)N1C(=O)/C(=C\c2ccco2)SC1=S` (stereo not given): the Potency is 10 µM (active).

As to `NC1=NC2(CCC(c3ccccc3)CC2)n2c(nc3ccccc32)N1` (stereo not given), the “activity change, negative = inhibition” value was -18.1%.

In the case of `O=C(c1cccc(F)c1)N1CCN(S(=O)(=O)c2ccccc2)CC1`, the “activity change, negative = inhibition” value was -1.48%.

For `Cc1ccc(S(=O)(=O)Nc2ccccc2C(=O)Nc2nc(-c3ccc(F)cc3)cs2)cc1`, the Potency was 7.08 µM (active).

Take `COc1ccc(-c2nc(Cn3c(SCc4ccc(F)cc4)nc4ccncc43)c(C)o2)cc1OC`: the “activity change, negative = inhibition” value is 3.48%.

As for `COc1ccc(CN(Cc2cc3cc(C)ccc3[nH]c2=O)C(=O)N(C)C)cc1`, the “activity change, negative = inhibition” value was -5.17%.

Turning to `CN1CCN(S(=O)(=O)c2ccc(N3CCN(S(=O)(=O)/C=C/c4ccccc4)CC3)nc2)CC1`, the “activity change, negative = inhibition” value was 1.29%.

As to `Oc1ccc(/C=N/NC(=S)N/N=C/c2ccc(O)cc2)cc1`, the “activity change, negative = inhibition” value was -8.74%.

In the case of `N=c1sccn1CC(=O)Nc1ccc(S(=O)(=O)N2CCOCC2)cc1`, the “activity change, negative = inhibition” value was 12.8%.

For the compound `O=C(N/N=C/c1ccc(F)cc1)c1cc(-c2ccco2)nc2ccccc12`, the Potency was 2 µM (active).

For `CC(C)(C)C1CCC2(CC1)Nc1cccc3cccc(c13)N2`, the “activity change, negative = inhibition” value is -19.4%.

For the compound `O=C(Cc1ccc(S(=O)(=O)N2CCOCC2)s1)NCCC(c1ccccc1)c1ccccc1`, the Potency is 10 µM (active).

Take `CCOc1cc(N2CCOCC2)c(OCC)cc1NC(=O)Cc1cn2ccsc2n1`: the “activity change, negative = inhibition” value was 16.1%.

On to `CC(=O)c1cccc(NC(=O)C(C)OC(=O)c2cc(=O)[nH]c3ccccc23)c1` (stereo not given), for which the “activity change, negative = inhibition” value was -17%.

`CC(=O)N1c2c(cc(Br)cc2S(=O)(=O)NCc2cccnc2)CC1C` (stereo not given): the “activity change, negative = inhibition” value is -1.19%.

For the compound `CC(=O)Nc1ccc(Nc2cc(C)nc(Nc3ccc(NC(C)=O)cc3)n2)cc1`, the “activity change, negative = inhibition” value is -6.62%.

For `O=C(O)CN1C(=O)/C(=C\c2ccccc2OCc2ccc(Cl)cc2Cl)SC1=S`, the Potency is 10 µM (active).

In the case of `CC(=O)O[C@H]1[C@H](O)[C@H](Oc2c(O)c(C)c3c4c2[C@@H](C)CC[C@@H]4[C@@H](C)C[C@H]3C=C(C)C)O[C@@H](C)[C@H]1O`, the “activity change, negative = inhibition” value was -1.57%.

For `Cc1ccc(/C=C/S(=O)(=O)N2CCC(C(=O)O)CC2)cc1`, the “activity change, negative = inhibition” value is 1.06%.

As to `CC12CN3CC(C)(CN(C1)C3c1ccc(Cl)cc1Cl)C2O` (stereo not given), the “activity change, negative = inhibition” value was -1.96%.

Turning to `CCOc1ccc(NC(=O)N(CCCN2CCOCC2)Cc2cccnc2)cc1`, the “activity change, negative = inhibition” value was 3.46%.

As for `OCCN(Cc1ccccc1)c1ncnc2sccc12`, the “activity change, negative = inhibition” value was -13.2%.

`N#CCC(=O)Nc1ccc(C(=O)OCC(=O)NCc2ccc3c(c2)OCO3)cc1`: the Potency was 10 µM (active).

As to `CC1CCCCN1CCNC(=O)c1cnn2ccccc12` (stereo not given), the “activity change, negative = inhibition” value was 8.54%.

Regarding `O=C1c2ccccc2C(=O)N1CCC1=CCCCC1`, the “activity change, negative = inhibition” value is -8.94%.

`CC(OC(=O)CN(C)S(=O)(=O)c1ccc(Cl)cc1)C(=O)Nc1ccc(N2CCOCC2)cc1` (stereo not given): the “activity change, negative = inhibition” value was 4.42%.

Turning to `COc1ccccc1C1NC(c2ccccc2OC)C(C)C(=O)C1C` (stereo not given), the “activity change, negative = inhibition” value is 5.06%.

For the compound `COc1ccccc1N1CCN(c2cc(C)nc3nc(C)nn23)CC1`, the “activity change, negative = inhibition” value was -3.98%.

For the compound `O=C1Nc2ccc(S(=O)(=O)N3CCCCCC3)c3cccc1c23`, the “activity change, negative = inhibition” value was -11.5%.

For the compound `CN(CC(=O)Nc1cccc2ccccc12)C(=O)c1ccc(NC(=O)CC#N)cc1`, the Potency is 11.2 µM (active).
